From PubChem BioAssay AID950 (NMMLSC, 2007)
Hit rate of the full screen: of about 190,000 compounds, about 120 (0.063%) were called active. Cut-off read from the data, not from the text of the source: active = inhibition above about 40%; inconclusive = no clear call, values can overlap the other calls; inactive = below that. The entries come from a sample that favours actives as a whole.

target: Apoptosis regulator Bcl-2 (Homo sapiens) (UniProt P10415); assay: inhibitors of Bim-Bcl-2 binding, primary screen, biochemical, multiplexed, human Bcl-2 family (AID 950); conditions: Bead-based flow cytometry, Bim peptide-Bcl-2 binding; at 10 µM; hits give high values;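 note: 0% = no compound wells with probe peptide and 100% = reference peptide inhibitor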
Sequence (P10415 whole entry, looked up): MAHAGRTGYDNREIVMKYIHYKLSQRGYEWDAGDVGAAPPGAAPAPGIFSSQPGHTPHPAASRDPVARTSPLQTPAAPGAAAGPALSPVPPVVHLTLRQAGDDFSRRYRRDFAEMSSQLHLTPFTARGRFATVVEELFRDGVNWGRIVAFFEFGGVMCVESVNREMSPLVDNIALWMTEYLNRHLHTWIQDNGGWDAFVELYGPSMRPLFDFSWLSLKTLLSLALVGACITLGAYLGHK

inhibition, inactive:
Cc1cc(Cl)c(S(=O)(=O)Nc2ccc3c(c2)OCCO3)cc1OCC(N)=O -1%
Cc1ccc(-c2nc(C#N)c(NCCCn3ccnc3)o2)cc1 -2%
Cc1cc(C)cc(N(CC(=O)NCCSCc2ccco2)S(C)(=O)=O)c1 -7%
O=C(CN1CCN(c2ccc(O)cc2)CC1)Nc1cc(S(=O)(=O)N2CCOCC2)ccc1Cl 0%
N/C(=N\OC(=O)c1ccc([N+](=O)[O-])cc1)c1ccccn1 -3%
COC(=O)c1c(NC(=O)CN2CCN(S(=O)(=O)c3ccccc3[N+](=O)[O-])CC2)sc2c1CCC(C)C2 (stereo not given) 2%
CN(CC(=O)Nc1ccccc1F)CC(=O)Nc1ccccc1Br -5%
CC(CC(=O)C1C(C)C=CCC1(C)C)NNC(N)=O (stereo not given) -3%
COc1cccc(CN(C)CC(=O)NCc2ccccc2Cl)c1OC 0%
CCC(=O)Nc1ccc(C(=O)N2CCN(C(=O)c3ccco3)CC2)cc1 3%
Oc1ccc(/C=N/N(Cc2ccccc2)c2ccccc2)cc1 -9%
O=C(COC(=O)Cn1cnc2ccccc21)Nc1cccc2c1C(=O)c1ccccc1C2=O -1%
CCn1c(=O)cc(SCC(=O)NCCC2=CCCCC2)c2ccccc21 8%
COCCC(=O)Nc1ccc2c(c1)CN(C(=O)CCOC)CC2 -4%
COc1ccc(C(=O)C2CCCN(Cc3cccn3-c3ccccn3)C2)c(C)c1 (stereo not given) 0%
Cc1cccc(Nc2nc3c(S(=O)(=O)c4ccccc4)nnn3c3ccccc23)c1C 0%
NS(=O)(=O)c1ccc(NC(=O)COC(=O)C2(c3ccc(F)cc3)CCCC2)cc1 -9%
O=C(CC1CCCCC1)NCc1ccco1 -4%
O=C(NN1C(=O)C2C3C=CC(C3)C2C1=O)c1ccco1 (stereo not given) -4%
Cn1ncc(N2CCN(S(=O)(=O)c3ccc(Br)cc3)CC2)c(Cl)c1=O -9%
O=C(NCc1ccccc1)C1=C[C@@H](C2CCCCC2)C[C@@H](OCc2ccc(CO)cc2)O1 -1%
CC(Sc1nnnn1C1CCCCC1)C(=O)O (stereo not given) -2%
CN(c1ccccc1)c1nc(N)c([N+](=O)[O-])c(NCc2ccco2)n1 -2%
COC(=O)Cc1ccc(OCC(=O)Nc2ccc(OC(F)(F)F)cc2)cc1 -5%
COC(=O)c1ccc(-n2cnc3ccccc32)nc1 -4%
CCCCCNC(=O)c1cccnc1SCC(=O)Nc1ccccc1OC -2%
O=C(Nc1ccccc1C(=O)N1CCCCCC1)c1ccccc1Cl -4%
COc1cccc(NC(=O)NCc2ccc(F)cc2)c1 0%
COc1ccc(Br)cc1CN(C)CC(=O)Nc1cc([N+](=O)[O-])ccc1OC -9%
COc1cccc(NC(=O)CN(C)CC(=O)Nc2ccc3c(c2)CCC3)c1 0%
CN(C)c1ccc(/C=N\S(=O)(=O)c2ccccc2)cc1 2%
COc1cc2nc(CN(C)Cc3ccc(F)cc3)[nH]c(=O)c2cc1OC 14%
C/C(=N\NC(=O)c1cccnc1)c1ccc(-n2ccnc2)cc1 -4%
O=C(/C=C/c1ccccc1Cl)Nc1ccc(S(=O)(=O)Nc2ncccn2)cc1 -1%
CCOC(=O)Cn1nnnc1C -3%
Cc1ccc(/C=N/NC(=O)CNC(=O)COc2ccccc2)o1 -10%
C#CCOCCOCCOCCNc1nc(N2CCN(C(=O)[C@H](C(C)C)n3cc(CCO)nn3)CC2)nc(N2CCN(C(=O)[C@H](C(C)C)n3cc(CCO)nn3)CC2)n1 -3%
Cc1cc(Cl)c(S(=O)(=O)NCCC(=O)O)cc1OCC(N)=O -7%
CN1C(=O)/C(=C\c2cc(Br)cs2)c2ccccc21 -2%
Cn1cc(Cl)c(C(=O)NNC(=S)Nc2cccc(Cl)c2)n1 0%
Cc1ccc(NC(=O)Nc2cccc(C(F)(F)F)c2)nc1 0%
COCCCNC(NC(=O)c1ccc(OC)cc1)C(Cl)(Cl)Cl (stereo not given) 0%
COC(=O)C1=C(C)N(C)C(=S)NC1c1cc(OC)ccc1OC (stereo not given) -5%
O=[N+]([O-])/C(N=Nc1ccccc1)=N\Nc1ccccc1 -1%
COCCN(C(=O)C(C)C)c1nnc(-c2ccc(C(C)(C)C)cc2)s1 -5%
O=S(=O)(c1ccccc1)c1nc(-c2ccccc2F)oc1NCc1cccnc1 2%
Nc1nc(SCC(=O)N2CCN(S(=O)(=O)c3ccc(Cl)cc3)CC2)n[nH]1 -1%
N#CCC(=O)N/N=C/c1ccc(SCC(=O)Nc2ccccc2)o1 -1%
CC1(C)CC(=O)C(C2c3ccccc3S(=O)(=O)c3ccccc32)C(=O)C1 0%
CS(=O)(=O)N(Cc1ccccc1Cl)c1ccc(C(=O)NCc2cccnc2)cc1 -4%
